From PubChem BioAssay AID651593 (National Center for Advancing Translational Sciences (NCATS), 2012)
In all, about 1,100 compounds went through this assay and about 860 (78%) were called active. Not shown: some 19% with an inconclusive outcome. The call rests on the fitted dose curve; in most records, active means well fitted activation curve with a large enough effect; inconclusive means small, poorly fitted or top-dose-only effect; inactive means flat fitted curve, though single readings scatter. The set was probably picked from earlier hits. Some of the results follow.

Experiment: qHTS of Nrf2 Activators: Hit Validation in Primary Assay; further: nearly all actives have a fitted effect of over 70% in size
Details: Nrf2/ARE reporter cell assay; Potency: activation; series mostly up to 46.1 µM
In short: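 Luminescence from Steady-Glo lysis reagent, read after 30 min, reported ARE-luciferase activity in AREc32_fluc stable cells. Compounds were tested at several concentrations, incubated 24 h at 37 °C with 5% CO2 following overnight seeding.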
Potency means the concentration at half of the fitted maximal effect.

Potency, active:
COC(=O)c1ccccc1NC(=O)c1cc(-c2ccco2)on1 3.26 µM
COc1ccccc1-c1nnc(NC(C)=O)s1 20.6 µM
COc1ccc(Cl)cc1NC(=O)c1ccco1 4.61 µM
C(=N\Nc1nc2ccccc2[nH]1)/c1c[nH]c2ccccc12 16.4 µM
c1ccc(-c2cc3c(ccc4nonc43)nn2)cc1 7.31 µM
NS(=O)(=O)c1ccc(Sc2nc3ccccc3s2)c([N+](=O)[O-])c1 16.4 µM
S=c1[nH]nc(-c2ccco2)n1/N=C/C(Cl)=C/c1ccccc1 23.1 µM
Brc1ccc2nc(-c3ccco3)c(Cc3ccsc3)n2c1 20.6 µM
CN(C)CCN(C(=O)/C=C/c1cccs1)c1nc2ccc(F)cc2s1 2.06 µM
COc1ccc2[nH]c3c(NCc4ccco4)ncnc3c2c1 2.59 µM
O=C(O)CCCCCN1C(=O)/C(=C\c2ccncc2)SC1=S 2.91 µM
O=C(/C=C/c1cccs1)c1ccco1 20.6 µM
O=C(CSc1ccc(-c2ccco2)nn1)N1CCCCC1 1.84 µM
COC(=O)C1=C(C)NC(=O)/C1=C\c1ccco1 3.66 µM
Cc1cc(Cl)cc2sc(NC(=O)c3ccco3)nc12 16.4 µM
CSc1nc(Oc2ccc(Cl)cc2)c2sccc2n1 6.51 µM
CC(C)CCn1c(O)c(N=Nc2ccccn2)c2ccccc21 2.91 µM
Cc1ccc(C(=O)OCc2c(C)noc2C)cc1NC(=O)c1ccco1 4.11 µM
Cc1cccc(NC(=S)NC(=O)c2cccs2)n1 8.2 µM
COC(=O)c1ccc2nc(-c3ccc(F)cc3)c(CC3CCCCC3)n2c1 9.2 µM
COC(=O)c1cc2c(s1)-c1cc(F)ccc1OC2 9.2 µM
Cc1nc2sc(C(=O)c3ccccc3)c(N)c2c2c1CCCC2 3.66 µM
S=c1[nH]nc(-c2cccnc2)n1/N=C/C(Cl)=C\c1ccccc1 14.6 µM
Brc1cc(Br)c2nc(-c3cccs3)ccc2c1 4.11 µM
O=[N+]([O-])c1cccc(C=NN=Cc2ccccc2O)c1 8.2 µM
Cc1c(Cl)cccc1N=c1c([N+](=O)[O-])nn(-c2ccccc2)n1O 2.31 µM
Cc1noc(C(=O)Nc2cc(Cl)ccc2O)c1Cl 2.91 µM
O=C(/C=C/c1ccccc1Cl)Nc1nc(-c2cccs2)ns1 7.31 µM
Cc1c(NC(=O)Nc2cccs2)cccc1[N+](=O)[O-] 11.6 µM
O=C(Nc1ccccc1F)c1cc(-c2ccco2)nc2ccccc12 2.06 µM
[O-][n+]1onc2c3ccnnc3ccc21 10.3 µM
O=C(NC(=S)Nc1cccc2cccnc12)c1cccs1 2.91 µM
O=C(/C=C/c1ccccc1Cl)Nn1cnc2ccccc2c1=O 2.91 µM
Cc1ccccc1/C=C1\C(=O)Nc2ccc(F)cc21 5.17 µM
O=C1c2cccc3cccc(c23)C(=O)N1CCCN(C(=O)c1cccs1)c1cccc(F)c1 2.31 µM
Cc1cc(-c2sccc2C)nc(-n2cccc2)n1 5.8 µM
O=C(NCC1CCCO1)c1ccc([N+](=O)[O-])o1 (centres undefined) 23.1 µM
CSc1nsc(SC)c1C(=O)Nc1ccc(Cl)cc1 4.61 µM
CC(C)Cc1cc(-c2ccco2)c(C#N)c(N)n1 1.3 µM
CCOC(=O)c1ccc(NC(=O)c2nc(S(=O)(=O)Cc3ccccc3)ncc2Cl)cc1 3.66 µM
Cc1ccc(C)c(/C=N/Nc2ccccn2)c1 6.51 µM
Fc1cccc2sc(Nc3nc4ccccc4s3)nc12 2.31 µM
Clc1nnc(NN=C2CCCC2)c2ccccc12 4.61 µM
O=C(Nc1ccc(F)cc1F)c1cc(-c2ccco2)nc2ccccc12 0.731 µM
